Pf growth 48h: inhibits P. falciparum growth in the first generation, 48 h; P. falciparum luciferase growth in erythrocytes, 48 h; AID 504832; Potency, µM (titrated, usually from 28.7 µM), for inactives: top-dose activity change, negative = inhibition, usual class: inhibitors; 310,000 tested, 5.9% active; also: potency is read from the fitted curve at half-maximal effect; % is scaled to controls: 0 for no effect and ±100 for the full control effect
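In quantitative HTS format, infected erythrocytes bearing luciferase-reporter parasites were treated for a single generation at 37 C. Luminescence after adding detection reagent served as the growth measure.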
Shiga inhibitor: blocks Shiga toxin action in Vero cells; Vero cells, Shiga toxin protein synthesis inhibition reporter; inhibition, % at 38.7 µM; 290,000 tested, 9.2% active; in the data active = inhibition mostly above about 28%, no sharp cut-off; inactive = mostly below about 43%; also: 0% is about no effect
CHX counter: affects cycloheximide protein synthesis inhibition readout, counter-screen; max response, %; 300,000 tested, 12% active; cell reporter, cycloheximide protein synthesis inhibition counterscreen; in the data active = max response mostly above about 13%, no sharp cut-off; inactive = mostly below about 14%; also: read at 38.3 µM for the half of the compounds with a filed dose; 0% is about no effect
Pf growth 96h: P. falciparum growth inhibition at 96 hour, primary screen for plastid delayed-death inhibitors; 320,000 tested, 6.9% active; Potency, µM (highest dose often 28.7 µM), for inactives: top-dose activity change, negative = inhibition, hits mostly inhibitors; AID 504834; P. falciparum luciferase reporter growth, 96 h; also: potency is read from the fitted curve at half-maximal effect; % is scaled to controls: 0 for no effect and ±100 for the full control effect
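Readout is luminescence from an integrated firefly luciferase in P. falciparum. Red cells, 2% hematocrit and 0.05% parasitemia final, were cultured with compound through two parasite generations (96 hours) at 37 C, 5% CO2.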
LmPK inh: LmPK (Leishmania mexicana) enzyme inhibition; AID 1721; 290,000 tested, 0.37% active; Potency, µM (highest dose often 57.5 µM), inactives show top-dose activity change, negative = inhibition, usual class: inhibitors; purified LmPK, Kinase-Glo ATP luminescence, 1 h; Q27686; also: potency is read from the fitted curve at half-maximal effect; % is scaled to controls: 0 for no effect and ±100 for the full control effect
Target sequence (Q27686 whole entry, looked up): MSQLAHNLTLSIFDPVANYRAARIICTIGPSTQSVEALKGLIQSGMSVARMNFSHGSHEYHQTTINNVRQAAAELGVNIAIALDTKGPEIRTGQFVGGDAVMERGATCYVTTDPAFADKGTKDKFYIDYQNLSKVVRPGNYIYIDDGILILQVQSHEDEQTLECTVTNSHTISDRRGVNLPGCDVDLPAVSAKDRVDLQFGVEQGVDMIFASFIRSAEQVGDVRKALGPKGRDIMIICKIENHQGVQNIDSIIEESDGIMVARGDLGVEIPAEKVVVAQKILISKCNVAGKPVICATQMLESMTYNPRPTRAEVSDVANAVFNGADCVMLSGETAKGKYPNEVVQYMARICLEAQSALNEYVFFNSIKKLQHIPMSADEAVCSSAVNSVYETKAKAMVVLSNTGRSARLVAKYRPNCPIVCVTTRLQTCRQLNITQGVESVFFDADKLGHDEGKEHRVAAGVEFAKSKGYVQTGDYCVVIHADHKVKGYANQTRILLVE
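qHTS format; LmPK 0.1 nM; substrates PEP 0.5 mM and ADP 0.1 mM. One-hour room-temperature incubation, then coupled luciferase luminescence; 0.5 nM enzyme wells mark activation.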
LmPK inh confirm: Confirms inhibition of Leishmania mexicana pyruvate kinase. shares compounds with LmPK inh. purified LmPK, Kinase-Glo ATP luminescence, 1 h. Potency, µM (top dose mostly 57.5 µM), for the others: at the top dose activity change, negative = inhibition, hits mostly inhibitors. 150 tested, 40% active. AID 2559;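 active = compounds giving a full or partial concentration-response curve, as inhibitors or activators; inconclusive = weak, top-dose-only or unclear curve responses; inactive = no response at any tested dose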
The depositor's hits bear a star; i = inactive; ? = inconclusive; / = no result given. Only some compounds are listed: those with a hit (about 22% of all), similar ones and a draw of the others. Unless noted, calls follow the shape of the dose curve; as a rule, active = well fitted inhibition curve with a large enough effect; inconclusive = small, poorly fitted or top-dose-only effect, or another doubt; inactive = no such curve, though single readings can be large or run the other way.

SMILES	Pf growth 48h	Shiga inhibitor	CHX counter	Pf growth 96h	LmPK inh	LmPK inh confirm
Cc1cc(C(=O)N2CCCC(N3CCN(c4cccc(C(F)(F)F)c4)CC3)C2)nn1C (stereo not drawn)	-12%	1	12	63%	1%	/
O=C(COc1ccc(Cl)cc1Br)NC1CC1	72%	/	/	82%	/	/
Cc1cc(CN(C)Cc2cn(C)nc2-c2ccc(Oc3ccccc3)cc2)on1	?	22	1	?	-5%	4%
C=C(C)[C@H]1CC=C(C)/C(=N/NC(=O)CNc2ccccc2OC)C1	41%	25	-1	40%	-2%	2%
Clc1ccc(CSc2ccc(-c3ccccn3)nn2)cc1	?	17	9	?	3%	/
Brc1ccc(N=Nc2ccc3ccccc3n2)cc1	0.33µM*	54*	36*	?	6.3µM*	8.2µM*
O=C(NCCc1ccccc1)C1CCCN(c2cnccn2)C1 (stereo not drawn)	-11%	6	13	19%	-2%	/
CCN(CC)CCCOc1ccc(Cl)c(Cl)c1	-7%	-10	-3	?	-5%	/
COc1ccc(-c2cc3nc(C)n(N)c(=O)c3s2)cc1	-4%	-37	-2	39%	2µM*	2.9µM*
Cc1ccc(S(=O)(=O)N2CCCC2)cc1C(=O)NCc1ccccc1CN1CCCC1	-29%	/	/	?	/	/
c1c2c(cc3sc(N4CCCCC4)nc13)OCO2	287%	25	21	51%	7.1µM*	18µM*
C[C@]12CC[C@@H]3c4cc(O)c(O)cc4CC[C@H]3[C@@H]1CC[C@@H]2O	/	25	2	/	0.56µM*	?
N/C(=N\OC(=O)c1ccccc1)c1ccccn1	-35%	-20	-8	?	4.5µM*	8.2µM*
CC1=CC(C)(C)N(C(=O)c2ccccc2)c2ccc(C)cc21	?	-14	-5	?	-1%	5%
CC(C)(O)C#Cc1ccc(C(=O)NCc2ccccc2F)cc1	46%	29	9	-24%	-2%	/
c1ccc(CCC2CCCCN2Cc2nc(C3CC3)no2)cc1 (stereo not drawn)	4%	4	-1	?	-4%	/
CC(=O)OCC(NC(=O)C(CCCCNC(=O)OCc1ccccc1)NC(=O)OC(C)(C)C)C1OC(n2ccc(=O)[nH]c2=O)C(OC(C)=O)C1OC(C)=O (stereo not drawn)	/	-9	-3	/	/	/
CN(Cc1cn(C)nc1-c1cccc(Cl)c1)Cc1nccn1C	-3%	1	-2	-20%	2%	-1%
O=[N+]([O-])c1cc2oc3c(c2c(C=NCc2ccccc2)c1O)CCCC3	1%	-3	-4	26%	1µM*	0.82µM*
CC(/C=C/c1ccccc1)=N\NC(=O)CSc1ccccn1	-25%	14	0	?	2%	/
COc1ccccc1-n1c(-c2ccccc2)nc2ccccc2c1=O	-18%	-4	-3	-29%	1%	/
Cc1ccc(NC(=O)CCC(=O)N/N=C/c2ccccc2O)cc1	-4%	-6	-2	-53%	2%	/
CC(C)CN=Cc1c(O)c([N+](=O)[O-])cc2oc3c(c12)CCCC3	?	-9	2	100%	10µM*	?
Cc1ccc(Cl)cc1N1CCN(S(=O)(=O)c2ccc3c(c2)OCCO3)CC1	7%	12	-3	-2%	0%	9%
CCOc1ccc(C(=O)O/N=C(\N)c2ccccn2)cc1	-90%	-20	-12	0%	?	6.5µM*
SMILES	Pf growth 48h	Shiga inhibitor	CHX counter	Pf growth 96h	LmPK inh	LmPK inh confirm
CC(C)N(Cc1nc(-c2ccc3c(c2)OCO3)no1)Cc1nccn1C	25%	-4	0	13%	-2%	/
O=c1c2ccccc2sn1-c1cc(S(=O)(=O)N2CCOCC2)ccc1N1CCCC1	/	21	6	?	8.9µM*	?
O=C(CCN1C(=O)C2CCCCC2C1=O)Nc1ccc(Br)cc1F (stereo not drawn)	70%	/	/	4%	/	/
O=C(c1ccc(Oc2ccccc2)cc1)C1CCCN(C(=O)c2cnccn2)C1 (stereo not drawn)	-9%	25	-2	-22%	1%	/
CC(C(=O)N1CCCC1)N1CCN(c2ccccc2O)CC1 (stereo not drawn)	50%	-4	-1	-5%	6%	/
COc1cccc(/C=N/NC(=O)c2ccoc2C)c1O	?	86*	38*	?	7.9µM*	18µM*
